Reference: PubChem BioAssay (Tox21)
Inconclusive results are not listed. Unmarked numbers belong to inactive results. Activity calls are given as the source filed them. Calls come from the whole dose curve.

assay: p53 small molecule agonists, cell-based qHTS assay with human liver microsomes: qHTS cell viability counter screen (AID 1963579); conditions: p53RE-bla HCT-116 viability, ATP luminescence, 16 h, HLM; series mostly up to 66 µM; activity change, negative = cytotoxicity: at the top concentration; note: nearly all actives have a fitted effect of over 45% in size
Source text: National Center for Advancing Translational Sciences [NCATS]
Division of Preclinical Innovation [DPI]
U.S. Environmental Protection Agency [EPA]
National Institutes of Environmental Health Sciences [NIEHS]
National Toxicology Program [NTP]
U.S. Food and Drug Administration [FDA]
p53, a tumor suppressor protein, is activated following cellular insult, including DNA damage and other cellular stresses. The activation of p53 regulates cell fate by inducing DNA repair, cell cycle arrest, apoptosis, or cellular senescence. The activation of p53, therefore, is a good indicator of DNA damage and other cellular stresses. […] The activation of the reporter gene under culture conditions can be detected by fluorescence intensity. This cell line was used to screen the Tox21 10K compound library in the condition of presence of human liver microsomes and to identify agonists that activate the p53 signaling pathway after in vitro metabolic activation (Ooka et al., Archive of Toxicology 96:1975-1987, 2022).
Tox21 Assay Protocol Summary:
The p53RE-bla cells were dispensed at 4,000cells/3ul/well in 1536-well black-clear bottom plates. After the assay plates were incubated at 37 C, 5% CO2 incubator for 5 hours, 23 nL of compounds dissolved in DMSO, positive controls or DMSO only was transferred to the assay plate. Following compound addition, 3 uL of human liver microsomes (XenoTech, Kansas City, KS) at final concentration of 0.5 mg/mL and 1uL of B-Nicotinamide adenine dinucleotide 2'-phosphate (NADPH) at final concentration of 0.5 mg/mL were transferred to the assay plate. The plates were incubated at 37 C for 16 hours. 1 uL of LiveBLAzer detection mixture was added to each well and the plates were incubated at room temperature in the dark for 2 h. Fluorescence intensity at 460 and 530 nm emission and 405 nm excitation were measured by an Envision plate reader. For cell viability readout that measures cytotoxicity, 4 ul/well of CellTiter-Glo reagent was added into the assay plates using a Flying Reagent Dispenser. After 30 min incubation at room temperature, the luminescence intensity in the plates was measured using a ViewLux plate reader.
% is set by controls: 0 for no effect and ±100 for the full control effect; potency is the fitted concentration of half-maximal effect.

Compound	activity change, negative = cytotoxicity	Potency
CCOC(=O)c1cn2nc(OP(=S)(OCC)OCC)cc2nc1C	-10.9%	
O=C(O)C(F)(F)C(F)(F)C(F)(F)C(F)(F)C(F)(F)C(F)(F)C(F)(F)C(F)(F)C(F)(F)F	23.4%	
CCC1(c2ccccc2)C(=O)NC(=O)NC1=O	-1.41%	
COC(N)=O	7.63%	
Fc1ccc(C(OCCN2CCN(CCCc3ccccc3)CC2)c2ccc(F)cc2)cc1	-3.11% [at 30.3 µM]	
CN1C(=O)CN=C(c2ccccc2)c2cc([N+](=O)[O-])ccc21	-3.61% [at 30.3 µM]	
Oc1ccc([C@H]2CNCc3c2ccc(O)c3O)cc1O	-2.25% [at 30.3 µM]	
CC(O)C#N (stereo not given)	-1.37%	
Cc1c(COC(=O)[C@@H]2[C@H](/C=C(\Cl)C(F)(F)F)C2(C)C)cccc1-c1ccccc1	-1.13%	
O=C(CCCCl)c1ccc(F)cc1	-2.71% [at 30.3 µM]	
O=C1CN=C(c2ccccc2)c2cc([N+](=O)[O-])ccc2N1	-11.1% [at 30.3 µM]	
Cc1ccc([N+](=O)[O-])[c]2c1[O][Hg]2		15.8 µM (active)
CCC(C(N)=O)N1CCCC1=O (stereo not given)	-3% [at 30.3 µM]	
CCNP(=S)(OC)O/C(C)=C/C(=O)OC(C)C (stereo not given)	-7.52%	
NC(=O)c1ccc(N)nc1	2.67%	
CCCCCCC[CH2][Sn]([Cl])([Cl])[CH2]CCCCCCC	3.62%	
NC1=NC(=O)C(c2ccccc2)O1 (stereo not given)	-11.9% [at 30.3 µM]	
CN(C)CCCCCCN(C)C	1.31%	
CC1(C)CCC(Cc2ccc(Cl)cc2)C1(O)Cn1cncn1 (stereo not given)		45.8 µM (active)
CCOP(=S)(OCC)Oc1cc(-c2ccccc2)on1	10.1%	

Compound	activity change, negative = cytotoxicity	Potency
CC1N=C(N)OC1c1ccccc1 (stereo not given)	-3.15%	
COC(=O)c1ccccc1S(=O)(=O)NC(=O)N(C)c1nc(C)nc(OC)n1	-0.681%	
O=c1ssc(Cl)c1Cl	4.86%	
CN=CNc1ccc(C)cc1C	3.15%	
CN[C@@H](C)[C@H](O)c1ccccc1	15.2% [at 30.3 µM]	
Cc1cc(C)c(C2=C(OC(=O)CC(C)(C)C)C3(CCCC3)OC2=O)c(C)c1	-8.98%	
CCc1ccc(C2CCNCC2)cc1	-1.97% [at 30.3 µM]	
O=C(NC(O)C(Cl)(Cl)Cl)NC(O)C(Cl)(Cl)Cl (stereo not given)	8.88% [at 30.3 µM]	
C[C@]12CC[C@H]3[C@@H](CCC4=CC(=O)CC[C@@H]43)[C@@H]1CC[C@@H]2OC(=O)CCC1CCCCC1	-6.16% [at 30.3 µM]	
CCCN(CC1CC1)c1c([N+](=O)[O-])cc(C(F)(F)F)cc1[N+](=O)[O-]	-0.373%	
COc1ncc(F)c2nc(S(=O)(=O)Nc3c(F)cccc3F)nn12	3.66% [at 30.3 µM]	
CSC1=N[C@@](C)(c2ccccc2)C(=O)N1Nc1ccccc1	-6.82%	
CC[C@H](O)C(C[C@H](C)N(C)C)(c1ccccc1)c1ccccc1	-12.5%	
CCN(CC)C(=S)[S-].CCN(CC)C(=S)[S-].[Zn+2]		3.21 µM (active)
c1csc(-c2ccc(-c3cccs3)s2)c1	-3.4%	
NP(N)(=O)NC(=O)c1ccc(F)cc1	-3.73% [at 30.3 µM]	
Cn1[nH]nnc1=S	5.91%	
O=c1oc2ccccc2c(O)c1C1CCCc2ccccc21 (stereo not given)	-10.7%	
N#CN=C1SCCN1Cc1ccc(Cl)nc1	-0.334%	
Oc1ccc(Cl)c(Cl)c1Cl	-25.7%	
